Four compounds from PubChem BioAssay (NCATS) can be followed below.

Molecules are shown by their SMILES. Several values for one entry are separate records, joined by “and”; a condition that tells them apart may be missing. Equal values may be shown once. Records with an inconclusive call do not appear. Activity calls are given as the source filed them. Unless noted, calls come from the whole dose curve; as a rule, active = well fitted curve in the direction sought with a large enough effect; inconclusive = small, poorly fitted or top-dose-only effect, or another doubt; inactive = no such curve, though single readings can be large; an effect the other way counts as inactive or inconclusive.

Experiment [1] is described as follows: AP1 Signaling Pathway (AID 357; active = well fitted curve in either direction with a large enough effect, not every such curve was filed as active;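 note: ME-180 reporter cells stimulated with EGF at its EC50 level; % is set by controls: 0 for no effect and ±100 for the full control effect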). Particulars: ME-180 AP-1-bla reporter, EGF-induced, beta-lactamase ratio, 5 h. The essentials: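 Modulation of EGF-driven AP-1 transcription was assessed with a beta-lactamase reporter in ME-180 cells. Compound and EC50 EGF were co-incubated 5 hours at 37 °C before 2.5-hour CCF4 loading at room temperature and dual-emission reading.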

In experiment [2] the target is Cytochrome P450 1A2 (Homo sapiens) (UniProt P05177). As to the kind of experiment: p450-cyp1a2 (AID 410; calls by dose curve; note: potency is the fitted concentration of half-maximal effect;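 for activity change, negative = inhibition: -100% = full effect of reference inhibitor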). Particulars: recombinant CYP1A2, luciferin-ME demethylation, luminescence; series mostly up to 57 µM. The essentials: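 Luminescent readout of luciferin formed from Luciferin-ME by human CYP1A2; data normalized against complete inhibition by 57 uM furafylline. Enzyme 20nM, substrate 100uM at Km, 100mM KPO4 buffer, 60 min reaction at room temperature.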

Experiment [3] in a line: Stat Signaling Pathway (AID 446; active = well fitted curve in either direction with a large enough effect, not every such curve was filed as active;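 note: ME-180 cervical cancer cells given 40 pM IL-6 alongside compound; SIE-controlled beta-lactamase reporter measured as 460/530 nm FRET emission ratio; % is set by controls: 0 for no effect and ±100 for the full control effect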). The conditions noted are these: ME-180 SIE beta-lactamase reporter, IL-6 stimulated, 5 h. An outline of the steps: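 Reporter line: ME-180 cervical carcinoma, SIE-beta-lactamase. Treatment: compound with 40 pM IL-6, 5 hrs, 37 C, in low-serum OPTI-MEM with 10 mM HEPES pH 7.3. Detection: 460/530 nm fluorescence.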
The target of experiment [4] is Glucocorticoid receptor (Homo sapiens) (UniProt P04150). Briefly: GR-GFP Redistribution (AID 450;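 active = compounds whose dose series gives a full or clear partial fitted curve of increased nuclear translocation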; note: potency is the fitted concentration of half-maximal effect). Particulars: U2OS GR-GFP nuclear translocation, laser cytometry, 2 h.
The target of experiment [5] is Mitogen-activated protein kinase 10 (Mus musculus) (UniProt Q61831). As to the kind of experiment: JNK3 AlphaScreen Assay (AID 530; active = well fitted curve in either direction with a large enough effect, not every such curve was filed as active;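 note: kinase came from lysate of stimulated human HepG2 cells; signal reports phosphorylation of biotinylated GST-cJun 1-79 at Ser73 with 10 µM ATP; % is set by controls: 0 for no effect and ±100 for the full control effect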). Particulars: JNK3 lysate, c-Jun phosphorylation; series mostly up to 57.1 µM. The essentials:
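Pre-activated (IL-1β/TNFα) JNK3 in HepG2 lysates phosphorylates biotin-GST-cJun(1-79), 10 uM ATP; anti-phospho-cJun(Ser73) AlphaScreen read at room temperature, pH 7.6 Tris buffer. Compounds pre-incubated 15 min as titrations.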
Background: In Alpha technology, singlet oxygen from a donor bead excites a nearby acceptor bead.

In experiment [6] the target is Pyruvate kinase (Leishmania mexicana) (UniProt Q27686). As to the kind of experiment: qHTS Validation Assay for Inhibitors of Leishmania Mexicana Pyruvate Kinase (AID 945).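 Note: 0% = DMSO only neutral control wells.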 The conditions noted are these: purified L. mexicana pyruvate kinase, enzyme activity, E451W mutant enzyme; series mostly up to 57.5 µM. An outline of the steps: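 qHTS eight-point titrations against 0.2 nM LmPYK (E451W) in imidazole buffer pH 7.2 with 0.5 mM PEP, 0.1 mM ADP; 1 h, room temperature. Readout: PKLight luminescence, normalized to neutral DMSO wells.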

Experiment [7] addresses Alpha-galactosidase A (Homo sapiens) (UniProt P06280). As to the kind of experiment: Counterscreen for Glucocerebrosidase Inhibitors: qHTS Assay for Human alpha-Galactosidase at pH 4.5 (AID 992). Note: 0% is about no effect. The conditions noted are these: purified enzyme, fluorogenic substrate; series mostly up to 76.9 µM. An outline of the steps: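 Quantitative HTS: compounds tested from 0.7 nM up to 77 uM against 2 nM enzyme with 80 uM 4-MU alpha-D-galactopyranoside. The 20 min room-temperature reaction is stopped with 1M NaOH/1M glycine, pH 10.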
For orientation: A counterscreen serves to expose hits that act by an unwanted route or on another target.

Experiment [8] has as its target alpha-glucosidase (Oryza sativa, rice) (UniProt Q653V4). As to the kind of experiment: Counterscreen for Glucocerebrosidase Inhibitors: qHTS Assay for Rice alpha-Glucosidase at pH 5.0 (AID 997).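 Note: 0% = full activity with enzyme and -100% = basal without enzyme.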 Particulars: rice alpha-glucosidase enzyme activity; series mostly up to 76.9 µM. An outline of the steps: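 Rice alpha-glucosidase (4 nM final) with 400 uM 4-methylumbelliferyl-alpha-D-glucopyranoside in citrate buffer pH 5.0, 20 min at room temperature, stopped at pH 10; fluorescence 365/440 nm, compounds 0.7 nM–77 uM, AC50 from Hill fits.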

The nature of experiment [9]: qHTS Assay for Lipid Storage Modulators (AID 1519; calls by dose curve). Particulars: Drosophila S3 cells, BODIPY lipid droplet/cell ratio, laser cytometry, cells loaded with oleic acid; for activity change, negative = inhibition: at 25.7 µM (top of the series). The essentials:
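Cells seeded at 5,000 per well were treated with compounds over a concentration series and loaded with oleic acid (400 uM, as added). Lipid droplet fluorescence (488 nm excitation, 500-530 nm channel) was read by laser-scanning cytometry and normalized to 20 uM Triacsin C.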
On the technique in general: In qHTS, concentration-response curves come from the screen itself.

The target of experiment [10] is ATP-dependent 6-phosphofructokinase (Trypanosoma brucei brucei) (UniProt O15648). As to the kind of experiment: qHTS Assay to Find Inhibitors of T. brucei phosphofructokinase: hit validation (AID 492961).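 Note: luminescence reports ADP formed as PFK phosphorylates fructose-6-phosphate with ATP; % is set by controls: 0 for no effect and ±100 for the full control effect.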 The conditions noted are these: T. brucei PFK, ADP-Glo luminescence; series mostly up to 24.3 µM. An outline of the steps:
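Compounds titrated; %activity normalized to 0x and 1x enzyme controls, curve-fitted. Readout: ADP-Glo luminescence after 45 min room-temperature reaction of 1.25 nM PFK, 0.1 mM ATP, 0.5 mM F6P, pH 8.0.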

Experiment [11] addresses Ubiquitin carboxyl-terminal hydrolase 1 (Homo sapiens) (UniProt O94782). Briefly: Inhibitors of USP1/UAF1: Pilot qHTS (AID 504865).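 Note: rhodamine fluorescence freed from ubiquitin-rhodamine substrate followed over time; top concentration of the series differs between compounds; % is set by controls: 0 for no effect and ±100 for the full control effect; nearly all actives have a fitted effect of over 35% in size.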 The conditions noted are these: purified USP1/UAF1, Ub-rhodamine cleavage fluorescence; series mostly up to 54.9 µM. The essentials:
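USP1/UAF1 complex (1nM) preincubated with compound 15 min at room temperature, then Ub-Rho substrate (150nM final) added. Fluorescence read kinetically at 480/540 nm, 6 reads every 60 seconds. Buffer: 50mM HEPES pH 7.8, 0.5mM EDTA, 0.1 mg/ml BSA, 1mM TCEP, 0.01% Tween-20.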

Experiment [12] deals with Luciferin 4-monooxygenase (Photinus pyralis) (UniProt P08659). As to the kind of experiment: Biochemical firefly luciferase enzyme assay for NPC (AID 624030).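 Note: purified P. pyralis luciferase at 10 nM with luciferin and ATP substrate; 0% = DMSO and -100% = full luciferase inhibition by PTC124 control; nearly all actives have a fitted effect of over 70% in size.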 Particulars: purified P. pyralis luciferase, luminescence, 5 min; series mostly up to 58.6 µM. An outline of the steps: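 Purified P. pyralis luciferase at 10 nM in 50 mM Tris Acetate (final), luminescence read within 5 minutes of enzyme addition to compounds. Activity normalised to PTC124 versus DMSO; concentration-response curves classed by r2, magnitude and activity.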

A short description of experiment [13]: qHTS profiling for inhibitors of Plasmodium falciparum proliferation (AID 504749).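 Note: 0% = DMSO vehicle and full inhibition = artemisinin control; nearly all actives have a fitted effect of over 60% in size.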 The conditions noted are these: P. falciparum in erythrocytes, SYBR Green DNA, 72 h, at 12.8 µM (top of the series). The essentials: (§1)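 P. falciparum-infected erythrocytes (0.3% parasitemia, 2.5% hematocrit) incubated with compound 72 h at 37 C, 5% CO2. Parasite DNA detected by SYBR Green after lysis, overnight at room temperature; normalised to 0.29 uM artemisinin and DMSO.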

The subject of the next experiment is AS120. The description is as above. The conditions noted are these: P. falciparum in erythrocytes, SYBR Green DNA, 72 h; series mostly up to 28.7 µM. An outline of the steps: as §1
In the next experiment the test system is CP238. Described as above. Particulars: P. falciparum in erythrocytes, SYBR Green DNA, 72 h; series mostly up to 12.8 µM. The essentials:
as §1

A further experiment concerns CP265. The experiment is described as above. The conditions noted are these: P. falciparum in erythrocytes, SYBR Green DNA, 72 h; series mostly up to 12.8 µM. An outline of the steps:
as §1

Another experiment concerns FAB9. Described as above. Particulars: P. falciparum in erythrocytes, SYBR Green DNA, 72 h; series mostly up to 12.8 µM. The essentials:
as §1

Experiment [14] can be described thus: NFAT Signaling Pathway (AID 444; active = well fitted curve in either direction with a large enough effect, not every such curve was filed as active). Particulars: Jurkat NFAT-bla M1, carbachol, beta-lactamase ratio, 5 h; at 7.69 µM (top of the series) unless noted. An outline of the steps: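 Jurkat cells with NFAT-driven β-lactamase reporter and co-expressed M1 receptor, stimulated with carbachol (final 1 uM, ~EC50), compound titration, 5 h at 37 °C. CCF4 loaded 1 h at RT; 460/530 nm ratio gave %activity and AC50.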

Experiment [15] deals with Glucocorticoid receptor (Homo sapiens) (UniProt P04150). As to the kind of experiment: GR-EFC Redistribution (AID 451; calls by dose curve; note: potency is the fitted concentration of half-maximal effect). Particulars: CHO-K1 GR-EFC translocation, beta-gal luminescence, 2 h. An outline of the steps:
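CHO-K1 cells expressing nuclear EA and GR-ED fragments of b-gal; compounds titrated up to 46 uM final, 2 h at 37 C. GR nuclear translocation read as complemented b-gal luminescence after 1 h RT detection.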

The target in experiment [16] is 3',5'-cyclic-AMP phosphodiesterase 4B (Homo sapiens) (UniProt Q07343). As to the kind of experiment: qHTS Assay for Inhibitors of PDE-IV (AID 607; active = well fitted activation curve with a large enough effect in the main read-out, with a control signal flat, not every such curve was filed as active; note: % of control where 0% means no effect). The conditions noted are these: HEK293 ACTOne CNG channel cells, membrane potential fluorescence; series mostly up to 22.9 µM. The essentials:
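Cell-based read-out of cAMP via a modified cyclic nucleotide-gated channel and membrane potential dye (535/590 nm) in HEK293 cells expressing PDE4 endogenously. Compounds tested up to 22.9 uM final; 100 uM RO 20-1724 reference.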

The mark [17] stands for this setting: measured here: cell count channel max response.
Where [18] appears, read: measured here: lipid channel max response.
[19] abbreviates: at 7.69 µM (top of the series) unless noted.

Glucocorticoid receptor (Homo sapiens), sequence (P04150 whole entry, looked up, the tested form may be a part): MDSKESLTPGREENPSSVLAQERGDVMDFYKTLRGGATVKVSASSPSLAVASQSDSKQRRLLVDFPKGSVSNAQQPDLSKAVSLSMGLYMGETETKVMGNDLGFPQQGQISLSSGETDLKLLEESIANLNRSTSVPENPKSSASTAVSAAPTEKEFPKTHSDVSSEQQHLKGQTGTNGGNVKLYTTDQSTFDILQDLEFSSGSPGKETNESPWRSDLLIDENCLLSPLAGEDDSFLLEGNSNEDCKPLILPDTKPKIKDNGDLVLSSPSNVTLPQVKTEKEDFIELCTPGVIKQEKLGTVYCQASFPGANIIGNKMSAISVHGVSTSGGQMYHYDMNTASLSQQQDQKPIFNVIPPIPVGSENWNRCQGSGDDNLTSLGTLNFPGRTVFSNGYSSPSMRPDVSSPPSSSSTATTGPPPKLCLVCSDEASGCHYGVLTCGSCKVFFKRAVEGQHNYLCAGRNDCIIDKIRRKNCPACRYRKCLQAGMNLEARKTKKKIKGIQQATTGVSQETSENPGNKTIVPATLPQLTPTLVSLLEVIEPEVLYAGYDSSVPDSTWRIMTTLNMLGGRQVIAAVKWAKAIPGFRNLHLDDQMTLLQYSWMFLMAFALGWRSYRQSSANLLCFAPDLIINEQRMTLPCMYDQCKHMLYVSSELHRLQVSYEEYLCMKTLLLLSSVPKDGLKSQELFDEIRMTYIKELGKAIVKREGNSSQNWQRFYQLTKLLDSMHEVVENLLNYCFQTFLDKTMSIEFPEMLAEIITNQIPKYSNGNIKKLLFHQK
Ubiquitin carboxyl-terminal hydrolase 1 (Homo sapiens), sequence (O94782 whole entry, looked up): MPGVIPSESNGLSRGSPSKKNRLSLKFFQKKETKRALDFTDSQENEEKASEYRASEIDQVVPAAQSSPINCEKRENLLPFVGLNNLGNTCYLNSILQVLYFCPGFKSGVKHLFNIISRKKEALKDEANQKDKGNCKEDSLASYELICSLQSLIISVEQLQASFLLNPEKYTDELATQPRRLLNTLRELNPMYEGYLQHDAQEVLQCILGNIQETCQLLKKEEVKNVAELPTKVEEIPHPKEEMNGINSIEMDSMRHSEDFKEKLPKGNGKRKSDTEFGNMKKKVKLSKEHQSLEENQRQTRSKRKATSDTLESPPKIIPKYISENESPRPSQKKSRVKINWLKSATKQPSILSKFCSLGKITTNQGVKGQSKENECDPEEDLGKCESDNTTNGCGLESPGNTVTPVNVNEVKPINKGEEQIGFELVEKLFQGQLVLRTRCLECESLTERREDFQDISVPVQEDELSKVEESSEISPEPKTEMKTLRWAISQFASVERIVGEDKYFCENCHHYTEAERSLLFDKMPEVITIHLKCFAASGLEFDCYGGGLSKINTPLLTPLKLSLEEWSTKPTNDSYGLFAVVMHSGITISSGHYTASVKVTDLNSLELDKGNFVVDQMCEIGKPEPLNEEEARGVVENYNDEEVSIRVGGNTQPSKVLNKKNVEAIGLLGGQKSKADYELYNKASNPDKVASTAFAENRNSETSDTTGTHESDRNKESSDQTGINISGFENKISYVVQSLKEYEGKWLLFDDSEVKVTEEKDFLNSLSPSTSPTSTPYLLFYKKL
Luciferin 4-monooxygenase (Photinus pyralis), sequence (P08659 whole entry, looked up): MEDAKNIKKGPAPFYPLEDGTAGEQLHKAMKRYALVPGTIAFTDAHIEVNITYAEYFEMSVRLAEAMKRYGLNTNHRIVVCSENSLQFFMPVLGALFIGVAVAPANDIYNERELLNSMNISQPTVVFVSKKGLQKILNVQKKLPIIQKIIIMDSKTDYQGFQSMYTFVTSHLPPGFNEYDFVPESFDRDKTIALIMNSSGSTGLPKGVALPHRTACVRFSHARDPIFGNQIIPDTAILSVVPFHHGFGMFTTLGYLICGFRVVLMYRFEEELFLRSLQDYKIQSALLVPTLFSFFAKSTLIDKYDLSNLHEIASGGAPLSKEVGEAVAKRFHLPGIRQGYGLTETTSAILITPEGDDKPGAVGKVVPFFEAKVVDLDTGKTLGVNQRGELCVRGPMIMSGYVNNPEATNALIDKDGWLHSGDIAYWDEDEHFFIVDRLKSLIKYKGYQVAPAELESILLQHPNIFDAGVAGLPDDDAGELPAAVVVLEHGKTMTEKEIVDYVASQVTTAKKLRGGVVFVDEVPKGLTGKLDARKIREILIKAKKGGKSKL
3',5'-cyclic-AMP phosphodiesterase 4B (Homo sapiens), sequence (Q07343 whole entry, looked up): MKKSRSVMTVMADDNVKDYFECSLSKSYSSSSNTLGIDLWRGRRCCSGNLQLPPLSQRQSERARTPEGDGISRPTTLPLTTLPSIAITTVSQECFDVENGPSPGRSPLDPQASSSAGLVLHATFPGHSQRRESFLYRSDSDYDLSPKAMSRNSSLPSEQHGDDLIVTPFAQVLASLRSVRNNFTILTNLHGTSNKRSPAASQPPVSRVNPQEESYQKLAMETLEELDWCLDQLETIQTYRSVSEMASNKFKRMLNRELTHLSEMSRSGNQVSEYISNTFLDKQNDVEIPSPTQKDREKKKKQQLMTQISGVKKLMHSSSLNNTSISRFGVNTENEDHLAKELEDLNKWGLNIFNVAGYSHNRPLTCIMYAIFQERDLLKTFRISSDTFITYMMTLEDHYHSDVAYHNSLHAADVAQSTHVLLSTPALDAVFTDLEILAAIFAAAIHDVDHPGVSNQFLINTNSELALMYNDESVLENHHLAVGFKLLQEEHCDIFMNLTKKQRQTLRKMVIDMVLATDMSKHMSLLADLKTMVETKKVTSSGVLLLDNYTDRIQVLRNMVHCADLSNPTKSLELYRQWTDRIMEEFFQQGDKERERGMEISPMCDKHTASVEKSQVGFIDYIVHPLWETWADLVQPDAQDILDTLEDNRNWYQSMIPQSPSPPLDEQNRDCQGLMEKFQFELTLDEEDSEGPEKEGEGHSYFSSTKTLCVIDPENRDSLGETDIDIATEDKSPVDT
Cytochrome P450 1A2 (Homo sapiens), sequence (P05177 whole entry, looked up): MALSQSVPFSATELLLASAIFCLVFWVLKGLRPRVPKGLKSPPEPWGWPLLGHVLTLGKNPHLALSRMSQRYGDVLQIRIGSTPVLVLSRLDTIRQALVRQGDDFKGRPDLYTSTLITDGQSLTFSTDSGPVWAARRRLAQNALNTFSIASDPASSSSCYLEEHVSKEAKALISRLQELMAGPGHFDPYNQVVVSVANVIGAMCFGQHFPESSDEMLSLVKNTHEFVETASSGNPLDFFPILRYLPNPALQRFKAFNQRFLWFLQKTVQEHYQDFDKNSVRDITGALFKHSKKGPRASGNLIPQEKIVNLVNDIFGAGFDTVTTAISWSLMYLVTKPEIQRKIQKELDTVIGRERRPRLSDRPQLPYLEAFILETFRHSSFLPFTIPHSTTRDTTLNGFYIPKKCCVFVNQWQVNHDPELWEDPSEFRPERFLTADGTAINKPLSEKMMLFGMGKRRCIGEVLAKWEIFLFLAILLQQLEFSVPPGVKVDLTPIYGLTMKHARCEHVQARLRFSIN
ATP-dependent 6-phosphofructokinase (Trypanosoma brucei brucei), sequence (O15648 whole entry, looked up): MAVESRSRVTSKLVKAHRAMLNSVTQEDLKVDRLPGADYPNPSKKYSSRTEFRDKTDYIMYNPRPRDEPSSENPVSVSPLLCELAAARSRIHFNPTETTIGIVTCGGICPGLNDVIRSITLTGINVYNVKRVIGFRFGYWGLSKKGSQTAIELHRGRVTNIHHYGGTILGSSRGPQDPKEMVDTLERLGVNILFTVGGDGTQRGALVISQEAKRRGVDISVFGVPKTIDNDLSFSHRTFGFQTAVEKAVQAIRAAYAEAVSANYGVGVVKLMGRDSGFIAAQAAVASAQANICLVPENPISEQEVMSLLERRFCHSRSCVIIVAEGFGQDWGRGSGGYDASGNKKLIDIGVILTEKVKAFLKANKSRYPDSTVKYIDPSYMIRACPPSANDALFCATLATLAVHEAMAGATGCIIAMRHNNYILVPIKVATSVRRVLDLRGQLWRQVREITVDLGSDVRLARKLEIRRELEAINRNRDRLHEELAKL
Alpha-galactosidase A (Homo sapiens), sequence (P06280 whole entry, looked up): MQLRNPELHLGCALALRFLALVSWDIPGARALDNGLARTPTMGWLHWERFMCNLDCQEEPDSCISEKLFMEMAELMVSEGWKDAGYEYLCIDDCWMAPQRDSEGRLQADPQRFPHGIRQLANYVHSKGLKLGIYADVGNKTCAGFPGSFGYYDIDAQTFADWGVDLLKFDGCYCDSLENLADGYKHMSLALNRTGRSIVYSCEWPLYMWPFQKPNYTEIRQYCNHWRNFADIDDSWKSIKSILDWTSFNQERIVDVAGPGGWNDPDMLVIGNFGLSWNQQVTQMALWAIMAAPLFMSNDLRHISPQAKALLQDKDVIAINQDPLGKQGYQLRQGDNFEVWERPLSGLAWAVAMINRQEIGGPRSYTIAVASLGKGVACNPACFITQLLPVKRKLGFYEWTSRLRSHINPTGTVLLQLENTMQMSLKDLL
Pyruvate kinase (Leishmania mexicana), sequence (Q27686 2-499 E452W): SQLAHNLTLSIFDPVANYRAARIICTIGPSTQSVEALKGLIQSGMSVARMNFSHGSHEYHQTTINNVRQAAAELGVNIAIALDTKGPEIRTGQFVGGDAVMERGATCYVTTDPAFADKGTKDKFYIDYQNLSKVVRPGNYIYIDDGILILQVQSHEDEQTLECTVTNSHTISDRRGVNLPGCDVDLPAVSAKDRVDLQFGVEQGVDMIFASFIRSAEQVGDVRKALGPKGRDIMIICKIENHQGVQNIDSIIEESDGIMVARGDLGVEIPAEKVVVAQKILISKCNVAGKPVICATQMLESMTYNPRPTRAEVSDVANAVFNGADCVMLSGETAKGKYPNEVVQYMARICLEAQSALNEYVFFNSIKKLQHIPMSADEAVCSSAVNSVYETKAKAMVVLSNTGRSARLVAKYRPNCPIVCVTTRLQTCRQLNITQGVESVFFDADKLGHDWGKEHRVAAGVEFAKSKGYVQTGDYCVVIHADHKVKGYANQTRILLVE

As for `CC(=O)O[C@@H](C)C[N+](C)(C)C`, the values for the activity change, negative = inhibition in experiment [1] (at 17.2 µM (top of the series)), in experiment [1] (at 38 µM (top of the series)) and in experiment [9] were 20.9% (inactive), 13.8% (inactive) and -1.12% (inactive), respectively. The Potency entry (in experiment [2]; in experiment [5]; in experiment [11]; with AS120; with CP238; in the experiment with CP265) was “inactive” throughout. Further, the Potency entry in the experiment on FAB9 is “inactive”. Besides, the activity, negative = inhibition is -1.77% (inactive) in experiment [3] (at 17.2 µM (top of the series)), 30.8% (inactive) in experiment [3] (at 38 µM (top of the series)), 0.161% (inactive) in experiment [13] (parasite line A) and 7.9% (inactive) in experiment [13] (parasite line B). Moreover, in [4], the Potency was > 46 µM (inactive) and > 20.6 µM (inactive). For the same compound, the result in [6], in experiment [7], in [8], in experiment [10] and in [12] was inactive. The max response in experiment [9] (setting [17]) was -2.61%; in experiment [9] (setting [18]) it was -4.64%.

Turning to `Cn1c(=O)c2c(ncn2C[C@@H](O)CO)n(C)c1=O`, the activity change, negative = inhibition is 9.72% [at 17.2 µM] (inactive) in [1] (setting [19]), -4.3% [at 17.2 µM] (inactive) in [14] and 0.654% (inactive) in experiment [9]. Moreover, the Potency entry (in [2]; in [5]; in experiment [16]; in experiment [11]; in the experiment on AS120; with CP238) was “inactive” each time. For the same compound, the Potency result in the experiment on CP265 and with FAB9 was “inactive” in each case. The activity, negative = inhibition is 11.3% [at 17.2 µM] (inactive) in experiment [3] (setting [19]), 0.439% (inactive) in experiment [13] (parasite line A) and -2.95% (inactive) in experiment [13] (parasite line B). Moreover, the Potency in experiment [4] and in experiment [15] was > 20.6 µM (inactive) each time. The max response in experiment [9] (setting [17]) was -0.539%; in [9] (setting [18]), -0.706%. In addition, the compound was called inactive in experiment [10] and in [12].

As for `C/C=C\C(=O)N(CC)c1ccccc1C`, the activity change, negative = inhibition in experiment [1] (setting [19]) was -1.59% [at 17.2 µM] (inactive); in experiment [14], -0.257% [at 17.2 µM] (inactive); in experiment [9] it was -4.01% (inactive). Further, the Potency result (in [2]; in experiment [5]; in experiment [16]; in the experiment on AS120; in the experiment with CP238; in the experiment with CP265) was “inactive” each time. For the same compound, in the experiment on FAB9, the Potency result is “inactive”. Moreover, the activity, negative = inhibition in [3] (setting [19]) was 4.14% [at 17.2 µM] (inactive); in experiment [13] (parasite line A), 6.96% (inactive); in [13] (parasite line B), 1.34% (inactive). Moreover, the Potency in experiment [4] and in experiment [15] was > 20.6 µM (inactive) each time. Moreover, the max response in experiment [9] (setting [17]) was -15.1%; in experiment [9] (setting [18]), -17.7%. Besides, the result in [10] and in [12] was inactive.

In the case of `CN1[C@@H](CC(=O)c2ccccc2)CCC[C@@H]1C[C@@H](O)c1ccccc1`, the activity change, negative = inhibition is -1.05% (inactive) in experiment [1] (at 17.2 µM (top of the series)), 6.06% (inactive) in [1] (at 38 µM (top of the series)) and -0.989% (inactive) in experiment [9]. Besides, in experiment [2], the Potency was 31.6 µM (active) and 5.01 µM (active). In addition, the activity, negative = inhibition in experiment [3] (at 17.2 µM (top of the series)) is 0.159% (inactive); in [3] (at 38 µM (top of the series)) it was -8.54% (inactive). The Potency entry in [5], in experiment [16] and in experiment [11] was “inactive” each time. In addition, the call in experiment [6], in experiment [7] and in experiment [8] was inactive. Further, the max response was -6.57% in [9] (setting [17]) and -6.75% in experiment [9] (setting [18]).
